Assay [1] is described as follows: qHTS assay to identify small molecule antagonists of the sonic hedgehog signaling (Shh) pathway (AID 1259369). Also: nearly all actives have a fitted effect of over 45% in size. The method in brief: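 Gli1 transcriptional reporter (firefly Luc) in NIH/3T3 background, conditioned-medium activated. 24hr exposure, luminescence endpoint.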
On the technique in general: In qHTS, concentration-response curves come from the screen itself.

Assay [2] can be described thus: qHTS assay to identify small molecule agonists of the androgen receptor (AR) signaling pathway in the presence of an antagonist - cell viability counter screen (AID 1259379; active = well fitted curve in the direction sought with a large enough effect in the repeat runs; an effect the other way counts as inactive or inconclusive;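 also: MDA-kb2 human breast cancer cells carrying an MMTV luciferase reporter; series mostly up to about 92 µM; nearly all actives have a fitted effect of over 25% in size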). In short, it runs like this: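 Counter screen for cell viability run in parallel with the AR agonist-mode luciferase assay. MDA-kb2 cells were co-treated with nilutamide (3.0uM final) and compounds, then incubated 16 hr at 37C, and CellTiter-Fluor fluorescence was measured.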

Assay [3] can be described thus: qHTS assay to identify small molecule agonists of the estrogen receptor beta (ER-beta) signaling pathway - cell viability counter screen (AID 1259380; active = well fitted curve in the direction sought with a large enough effect in the repeat runs; an effect the other way counts as inactive or inconclusive; also: nearly all actives have a fitted effect of over 30% in size; also: potency is read from the fitted curve at half-maximal effect). The method in brief:
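In this qHTS counter screen, HEK293T cells carrying an ER-beta/UAS beta-lactamase reporter, grown in 2% charcoal-stripped FBS, received compound for 16 hr; ATP-based CellTiter-Glo luminescence was then read after 30 min at room temperature.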

In assay [4] the target is Androgen receptor (Homo sapiens) (UniProt P10275). Put plainly: qHTS assay to identify small molecule agonists of the androgen receptor (AR) signaling pathway in the presence of an antagonist (AID 1259381). Also: nearly all actives have a fitted effect of over 15% in size. The method in brief: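 AR antagonist background: nilutamide 3.0uM final. Cell line: MDA-kb2, MMTV-driven luciferase, responsive to both AR and GR. Exposure 16hr, 37C, no CO2; ONE-Glo luminescence.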
Androgen receptor (Homo sapiens), sequence (P10275 whole entry, looked up): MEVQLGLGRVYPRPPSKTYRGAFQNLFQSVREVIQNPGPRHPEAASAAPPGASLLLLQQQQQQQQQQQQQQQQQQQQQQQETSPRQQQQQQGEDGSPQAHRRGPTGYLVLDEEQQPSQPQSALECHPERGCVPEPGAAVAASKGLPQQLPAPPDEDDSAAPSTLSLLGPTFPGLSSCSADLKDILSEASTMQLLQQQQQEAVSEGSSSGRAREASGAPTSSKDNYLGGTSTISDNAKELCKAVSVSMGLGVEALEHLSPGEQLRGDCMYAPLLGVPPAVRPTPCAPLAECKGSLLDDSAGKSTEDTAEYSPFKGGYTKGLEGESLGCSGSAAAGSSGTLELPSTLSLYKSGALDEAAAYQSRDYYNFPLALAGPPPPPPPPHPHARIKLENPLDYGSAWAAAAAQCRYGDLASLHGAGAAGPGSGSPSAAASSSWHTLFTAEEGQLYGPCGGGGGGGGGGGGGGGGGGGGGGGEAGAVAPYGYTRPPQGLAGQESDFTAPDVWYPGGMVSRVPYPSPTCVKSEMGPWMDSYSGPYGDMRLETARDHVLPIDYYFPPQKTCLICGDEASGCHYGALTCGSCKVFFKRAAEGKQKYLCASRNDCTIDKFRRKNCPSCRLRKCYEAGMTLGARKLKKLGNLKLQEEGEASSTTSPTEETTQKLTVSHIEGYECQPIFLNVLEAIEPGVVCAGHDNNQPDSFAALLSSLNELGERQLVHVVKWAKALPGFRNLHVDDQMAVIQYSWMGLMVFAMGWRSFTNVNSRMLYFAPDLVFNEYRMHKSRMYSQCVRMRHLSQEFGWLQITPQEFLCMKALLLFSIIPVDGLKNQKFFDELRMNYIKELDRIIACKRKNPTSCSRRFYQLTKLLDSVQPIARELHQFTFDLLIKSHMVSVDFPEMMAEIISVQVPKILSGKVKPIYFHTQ

Assay [5] can be described thus: qHTS assay to identify small molecule antagonists of the estrogen receptor beta (ER-beta) signaling pathway - cell viability counter screen (AID 1259382; active = well fitted curve in the direction sought with a large enough effect in the repeat runs; an effect the other way counts as inactive or inconclusive; also: series mostly up to about 92 µM; nearly all actives have a fitted effect of over 55% in size). The method in brief:
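HEK293T ER-beta-UAS-bla, 2% charcoal-stripped FBS; compounds + 1nM E2 16 hr 37C; CellTiter-Glo luminescence, 30 min RT.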

Assay [6] has as its target Estrogen receptor (Homo sapiens) (UniProt P03372). Put plainly: qHTS assay to identify small molecule agonists of the estrogen receptor alpha (ER-alpha) signaling pathway in the presence of an antagonist (AID 1259383). Also: top concentration of the series differs between compounds; nearly all actives have a fitted effect of over 15% in size. The method in brief:
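ER-alpha agonism measured under antagonist challenge: 10.0nM ICI-182,780 (final) plus compound, 15 concentrations, 22hr, VM7Luc4E2 ERE-luciferase cells. Read by luminescence.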

Assay [7] deals with Progesterone receptor (Homo sapiens) (UniProt P06401). Description: qHTS assay to identify small molecule agonists of the progesterone receptor (PR) signaling pathway (AID 1346784). Also: nearly all actives have a fitted effect of over 30% in size. In short, it runs like this: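 Reporter assay, GripTite PR-UAS-bla HEK 293T cells: 16 hr exposure to DMSO-dissolved compounds at 37C, 5% CO2, in steroid-depleted (2% charcoal-stripped FBS) medium; beta-lactamase measured by FRET fluorescence.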
Progesterone receptor (Homo sapiens), sequence (P06401 whole entry, looked up): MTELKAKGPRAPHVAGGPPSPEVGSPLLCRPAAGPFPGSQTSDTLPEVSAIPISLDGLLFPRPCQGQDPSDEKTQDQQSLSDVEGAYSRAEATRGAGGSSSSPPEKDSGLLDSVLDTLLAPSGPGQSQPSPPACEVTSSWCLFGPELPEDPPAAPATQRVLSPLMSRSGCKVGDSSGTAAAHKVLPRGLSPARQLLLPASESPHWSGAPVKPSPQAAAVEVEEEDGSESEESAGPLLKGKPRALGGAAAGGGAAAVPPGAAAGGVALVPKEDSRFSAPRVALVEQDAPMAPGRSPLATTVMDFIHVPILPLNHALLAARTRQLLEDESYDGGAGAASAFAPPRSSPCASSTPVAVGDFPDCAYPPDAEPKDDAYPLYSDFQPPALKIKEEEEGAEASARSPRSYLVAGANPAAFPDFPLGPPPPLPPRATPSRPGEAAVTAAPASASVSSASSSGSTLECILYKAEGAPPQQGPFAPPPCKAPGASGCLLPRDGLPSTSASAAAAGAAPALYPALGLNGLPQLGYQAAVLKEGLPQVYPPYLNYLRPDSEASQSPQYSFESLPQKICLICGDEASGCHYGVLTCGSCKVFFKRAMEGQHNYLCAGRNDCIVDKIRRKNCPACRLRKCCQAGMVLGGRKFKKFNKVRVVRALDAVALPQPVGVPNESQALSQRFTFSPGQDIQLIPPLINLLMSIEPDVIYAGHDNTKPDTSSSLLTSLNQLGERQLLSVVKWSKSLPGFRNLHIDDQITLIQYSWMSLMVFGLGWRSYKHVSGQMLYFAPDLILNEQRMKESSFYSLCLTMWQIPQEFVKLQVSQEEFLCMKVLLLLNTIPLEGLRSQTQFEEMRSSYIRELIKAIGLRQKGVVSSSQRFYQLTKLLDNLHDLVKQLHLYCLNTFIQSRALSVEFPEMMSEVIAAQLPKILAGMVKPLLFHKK

The nature of assay [8]: qHTS assay to identify small molecule antagonists of the progesterone receptor (PR) signaling pathway - cell viability counter screen (AID 1346798; active = well fitted curve in the direction sought with a large enough effect in the repeat runs; an effect the other way counts as inactive or inconclusive; also: series mostly up to about 92 µM; nearly all actives have a fitted effect of over 50% in size). The method in brief: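 In the same plates used for the beta-lactamase readout, cell viability of compound- and R5020-treated PR-UAS-bla HEK293T cells (16 hr, 37C) was assessed by CellTiter-Glo luminescence.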
A short description of assay [9]: qHTS assay to identify small molecule agonists of the progesterone receptor (PR) signaling pathway - cell viability counter screen (AID 1346799). Also: nearly all actives have a fitted effect of over 45% in size. In short, it runs like this: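 Multiplexed viability read: CellTiter-Glo luminescence, 30 min RT, following LiveBLAzer FRET measurement on PR-UAS-bla HEK293T cells exposed to compounds 16 hr.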
Assay [10] in a line: qHTS assay to identify small molecule antagonists of the TGF-beta/Smad signaling pathway - cell viability counter screen (AID 1346824; active = well fitted curve in the direction sought with a large enough effect in the repeat runs; an effect the other way counts as inactive or inconclusive; also: nearly all actives have a fitted effect of over 50% in size). In short, it runs like this:
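SBE-bla HEK 293T cells were plated overnight at 37 C, then given compounds in DMSO plus TGF-beta1 (added as 0.25 ng/mL solution) for 5 hr. After the bla read, CellTiter-Glo was added to the same wells and luminescence read after 30 min at room temperature.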

Assay [11] in a line: qHTS assay to identify small molecule agonists of the TGF-beta/Smad signaling pathway - cell viability counter screen (AID 1346829; active = well fitted curve in the direction sought with a large enough effect in the repeat runs; an effect the other way counts as inactive or inconclusive; also: top concentration of the series differs between compounds; nearly all actives have a fitted effect of over 45% in size). The method in brief:
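Tox21 qHTS format: SBE-bla HEK 293T cells treated with DMSO-dissolved compounds for 5 hr; CellTiter-Glo luminescence after 30 min at room temperature.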

Assay [12] is described as follows: qHTS assay to identify small molecule agonists of the TGF-beta/Smad signaling pathway (AID 1346859; active = well fitted activation curve with a large enough effect in the signal ratio in the repeat runs, not every such curve was filed as active; the % refers to the signal ratio; also: series mostly up to about 77 µM). The method in brief: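 Screening used HEK 293T SBE-bla cells at 4,000/well. Test agents: 5 hr, 37 C. Detection: FRET substrate, 2 hr RT, then excitation 405 nm with emissions at 460 and 530 nm.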
In assay [13] the target is Thyrotropin-releasing hormone receptor (Homo sapiens) (UniProt P34981). Description: qHTS assay to identify small molecule antagonists of the thyrotropin-releasing hormone receptor (TRHR) signaling pathway (AID 1346877; active = well fitted inhibition curve with a large enough effect in the repeat runs, not every such curve was filed as active; also: series mostly up to about 51 µM). The method in brief:
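Human TRHR in HEK293 cells; inhibition of the intracellular calcium rise triggered by 1 nM TRH was followed by fluorescence over 3 min. Compounds were run at 15 concentrations, three replicates each.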

Assay [14] shares this target. Description: qHTS assay to identify small molecule agonists of the thyrotropin-releasing hormone receptor (TRHR) signaling pathway (AID 1346891). Also: series mostly up to about 58 µM. In short, it runs like this: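 Readout was intracellular calcium fluorescence in TRHR-Hek293 cells. Cells were incubated 18 h, dye-loaded 2 h at 37 °C, and treated with compound in agonist mode.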
Assay [15] addresses Estrogen receptor beta (Homo sapiens) (UniProt Q92731). Put plainly: qHTS assay to identify small molecule antagonists of the estrogen receptor beta (ER-beta) signaling pathway (AID 1259378; active = well fitted inhibition curve with a large enough effect in the signal ratio in the repeat runs, not every such curve was filed as active; the % refers to the signal ratio; also: potency is read from the fitted curve at half-maximal effect). The method in brief: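 ER-beta-UAS-bla HEK293T (GripTite) cells in 2% charcoal-stripped FBS medium were preincubated 6 hr at 37C, dosed with compound, then stimulated with 1 nM E2 (final) for 16 hr; beta-lactamase reporter read by B/G FRET fluorescence after 2 hr substrate loading.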

Assay [16] deals with Thyrotropin receptor (Homo sapiens) (UniProt P16473). Description: qHTS assay to identify small molecule antagonists of the thyroid stimulating hormone receptor (TSHR) signaling pathway (AID 1259385). Also: nearly all actives have a fitted effect of over 20% in size. The method in brief:
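TSHR-HEK293 cells were plated and held 18 h at 37C/5% CO2, then given compound plus Ro20-1724 and stimulated with TSH at 1.5 ng/mL final. After 30 min at room temperature, cAMP was detected with cAMP-d2/anti-cAMP-cryptate (1 h) by fluorescence.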

Assay [17] in a line: qHTS assay to identify small molecule agonists of the estrogen receptor alpha (ER-alpha) signaling pathway in the presence of an antagonist - cell viability counter screen (AID 1259386; active = well fitted curve in the direction sought with a large enough effect in the repeat runs; an effect the other way counts as inactive or inconclusive;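 also: series mostly up to about 92 µM; cells exposed to compounds for 22 h at 37 °C before the viability read; nearly all actives have a fitted effect of over 30% in size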). The method in brief:
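Steps: 5-day stripped-FBS culture; seed and incubate 24hr; add ICI-182,780 (10.0nM final); pin 15-point compound titration; incubate 22hr at 37C; add CellTiter-Fluor at 21hr; read fluorescence.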

The target of assay [18] is Progesterone receptor (Homo sapiens) (UniProt P06401). Put plainly: qHTS assay to identify small molecule antagonists of the progesterone receptor (PR) signaling pathway (AID 1346795; active = well fitted inhibition curve with a large enough effect in the signal ratio in the repeat runs, not every such curve was filed as active; the % refers to the signal ratio; also: potency is read from the fitted curve at half-maximal effect). The method in brief: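 Stimulus R5020 at 1 nM final; cells HEK293T PR-UAS-bla; medium with 2% charcoal-stripped FBS; compound exposure 16 hr at 37C, 5% CO2; detection by FRET beta-lactamase substrate, 2 hr, room temperature.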

Assay [19] is described as follows: qHTS assay to identify small molecule agonists or antagonists of the thyroid stimulating hormone receptor (TSHR) signaling pathway - wild type cell line counter screen (AID 1259384). The method in brief:
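Wild-type HEK293 cells were plated 18 h at 37 C/5% CO2, pin-dosed with compound plus Ro20-1724 medium, held 30 min at room temperature, then given cAMP-d2 and anti-cAMP-cryptate; fluorescence was read after 1 h. Fifteen concentrations, triplicate.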

Structures are written as SMILES. Values without a mark were called inactive. Inconclusive results are not listed. Active and inactive are the calls of the source. Unless noted, calls follow the shape of the full dose curve.

Estrogen receptor (Homo sapiens), sequence (P03372 whole entry, looked up): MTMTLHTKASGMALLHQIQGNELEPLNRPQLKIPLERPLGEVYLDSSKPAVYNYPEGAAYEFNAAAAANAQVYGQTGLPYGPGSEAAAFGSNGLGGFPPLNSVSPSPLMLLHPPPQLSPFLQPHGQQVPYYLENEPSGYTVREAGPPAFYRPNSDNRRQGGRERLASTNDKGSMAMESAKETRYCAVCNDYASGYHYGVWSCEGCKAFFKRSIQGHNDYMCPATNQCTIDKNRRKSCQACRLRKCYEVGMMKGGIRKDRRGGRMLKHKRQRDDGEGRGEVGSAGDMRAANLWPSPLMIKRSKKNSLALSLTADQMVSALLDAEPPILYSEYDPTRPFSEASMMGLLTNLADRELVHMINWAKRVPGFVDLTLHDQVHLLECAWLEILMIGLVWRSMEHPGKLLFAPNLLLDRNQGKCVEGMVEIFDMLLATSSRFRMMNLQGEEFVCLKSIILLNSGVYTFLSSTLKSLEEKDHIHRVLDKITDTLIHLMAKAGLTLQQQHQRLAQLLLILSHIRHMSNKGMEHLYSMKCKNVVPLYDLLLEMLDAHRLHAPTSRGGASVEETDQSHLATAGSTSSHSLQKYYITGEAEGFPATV
Thyrotropin-releasing hormone receptor (Homo sapiens), sequence (P34981 whole entry, looked up): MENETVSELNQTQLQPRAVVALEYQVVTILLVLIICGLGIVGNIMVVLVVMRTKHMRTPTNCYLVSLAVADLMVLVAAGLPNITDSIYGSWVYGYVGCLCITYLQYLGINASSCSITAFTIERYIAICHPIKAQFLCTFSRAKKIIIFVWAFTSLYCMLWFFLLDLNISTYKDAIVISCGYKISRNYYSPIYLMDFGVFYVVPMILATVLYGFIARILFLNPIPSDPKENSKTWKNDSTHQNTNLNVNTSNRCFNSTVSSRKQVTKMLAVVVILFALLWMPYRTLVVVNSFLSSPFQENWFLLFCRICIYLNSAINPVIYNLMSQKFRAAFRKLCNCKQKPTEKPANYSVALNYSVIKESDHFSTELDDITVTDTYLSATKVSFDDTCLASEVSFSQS
Thyrotropin receptor (Homo sapiens), sequence (P16473 whole entry, looked up): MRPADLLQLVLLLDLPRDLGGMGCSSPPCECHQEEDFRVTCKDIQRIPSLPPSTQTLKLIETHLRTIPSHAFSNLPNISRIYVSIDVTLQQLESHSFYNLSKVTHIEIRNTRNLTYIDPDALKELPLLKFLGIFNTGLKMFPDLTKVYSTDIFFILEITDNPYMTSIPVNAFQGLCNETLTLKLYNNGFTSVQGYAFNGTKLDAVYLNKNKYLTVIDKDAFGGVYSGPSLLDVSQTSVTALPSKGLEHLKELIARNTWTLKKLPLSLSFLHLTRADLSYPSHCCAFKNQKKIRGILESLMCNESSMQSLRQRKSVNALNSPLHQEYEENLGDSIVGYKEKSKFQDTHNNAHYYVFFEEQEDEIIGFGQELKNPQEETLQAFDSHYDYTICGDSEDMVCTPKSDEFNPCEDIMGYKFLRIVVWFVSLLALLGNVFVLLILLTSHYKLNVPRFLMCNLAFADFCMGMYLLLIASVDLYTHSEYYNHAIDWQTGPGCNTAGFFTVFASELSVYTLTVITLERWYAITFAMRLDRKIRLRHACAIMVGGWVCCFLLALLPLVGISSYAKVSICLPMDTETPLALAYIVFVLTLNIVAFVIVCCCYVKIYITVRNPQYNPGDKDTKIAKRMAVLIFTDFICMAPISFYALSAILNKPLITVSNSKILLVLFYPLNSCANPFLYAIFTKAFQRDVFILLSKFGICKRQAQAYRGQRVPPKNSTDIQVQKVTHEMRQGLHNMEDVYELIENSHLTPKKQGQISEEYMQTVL
Estrogen receptor beta (Homo sapiens), sequence (Q92731 whole entry, looked up): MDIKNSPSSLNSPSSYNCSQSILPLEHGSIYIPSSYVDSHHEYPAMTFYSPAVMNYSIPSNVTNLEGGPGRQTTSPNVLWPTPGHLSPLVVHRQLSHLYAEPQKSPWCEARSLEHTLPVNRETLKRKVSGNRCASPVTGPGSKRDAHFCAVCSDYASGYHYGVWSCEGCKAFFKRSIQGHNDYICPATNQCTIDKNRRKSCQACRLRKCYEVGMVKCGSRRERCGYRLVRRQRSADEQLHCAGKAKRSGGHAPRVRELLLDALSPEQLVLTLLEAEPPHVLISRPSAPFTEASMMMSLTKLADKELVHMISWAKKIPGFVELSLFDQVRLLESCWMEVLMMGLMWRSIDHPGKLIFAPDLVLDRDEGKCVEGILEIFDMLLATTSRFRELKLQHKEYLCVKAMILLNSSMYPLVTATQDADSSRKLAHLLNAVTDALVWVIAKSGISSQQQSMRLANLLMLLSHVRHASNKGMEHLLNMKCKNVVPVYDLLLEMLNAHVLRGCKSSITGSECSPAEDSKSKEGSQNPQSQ

As for `Nc1cccc([N+](=O)[O-])c1`, the Potency entry in assay [1], in assay [2], in assay [3], in [4], in assay [5] and in assay [6] was “inactive” each time. The Potency result in assay [7], in assay [8], in assay [9], in assay [10], in assay [12] and in assay [14] was “inactive” in each case. In addition, the call in assay [11] and in assay [13] was inactive.

As for `O=S(=O)(Oc1ccc(Cl)cc1)c1ccccc1`, the Potency result in assay [1], in [15], in [2], in assay [3], in [5] and in assay [6] was “inactive” each time. Moreover, the Potency result in assay [16], in [17], in assay [8], in assay [9] and in assay [14] was “inactive” each time. Further, the Potency in [18] is 24.3 µM (active). Also, the call in [11] and in assay [13] was inactive.

In the case of `C[N+]1(C)CCC(OC(=O)C(O)(c2ccccc2)C2CCCC2)C1` (configuration not stated), the Potency result in assay [1], in [2], in assay [3], in assay [5], in [6] and in assay [19] was “inactive” throughout. Besides, the Potency result in [16], in assay [17], in [7], in assay [18], in assay [8] and in [9] was “inactive” throughout. The Potency result in [12] was “inactive”. Moreover, the result in assay [11] and in assay [13] was inactive.

In the case of `CC1CCC(=O)C1=O` (configuration not stated), the Potency result in [1], in assay [2], in [3], in [5], in assay [6] and in assay [19] was “inactive” each time. In addition, the Potency entry in assay [16], in [17], in assay [7], in assay [18], in assay [9] and in assay [12] was “inactive” in each case. In assay [11], the outcome was inactive.

Take `CCCC(=O)Nc1ccc(O)c(C(C)=O)c1`: the Potency result in assay [1], in assay [2], in assay [3], in assay [5], in [6] and in assay [19] was “inactive” throughout. Moreover, the Potency entry in [16], in assay [17], in assay [7], in assay [9], in assay [10] and in assay [12] was “inactive” each time. For the same compound, in [14], the Potency result was “inactive”. Besides, the result in assay [11] and in assay [13] was inactive.

On to `Cc1oc(-c2ccccc2)nc1CCOc1cccc2c1ccn2CCC(=O)O`, for which the Potency result in assay [1], in [5], in assay [6], in assay [19], in assay [16] and in assay [7] was “inactive” in each case. The Potency entry in assay [10] is “inactive”. For the same compound, the figures for the Potency in assay [15] and in [3] were 30.6 µM (active) and 10.9 µM (active), respectively. Further, in assay [11], the result was inactive.

For the compound `CN(C)c1ccc(CCO)cc1`, the Potency entry in [1], in assay [2], in assay [3], in assay [5], in assay [6] and in [19] was “inactive” each time. Further, the Potency entry in [16], in [7], in assay [10] and in assay [12] was “inactive” in each case. In addition, in assay [11], the compound was called inactive.

These data come from PubChem BioAssay (Tox21).
